From PubChem BioAssay (NCATS)
Records with an inconclusive call do not appear. A call without a number means that no potency is given here. Values without a mark were called inactive. Active and inactive are the calls of the source. Calls come from the whole dose curve; as a rule, active = well fitted cell-killing curve with a large enough effect; inconclusive = small, poorly fitted or top-dose-only effect; inactive = no such curve, though single readings can be large or run the other way.

Experiment: qHTS of pediatric cancer cell lines to identify multiple opportunities for drug repurposing: Primary screen for NB1643 cells (AID 1347099); note: nearly all actives have a fitted effect of over 50% in size
Conditions: NB1643 neuroblastoma viability, CellTiter-Glo luminescence, 48 h; series mostly up to 46 µM
Text: Drug repurposing or repositioning has been offered as a strategy for drug development in oncology programs. This approach has special potential for childhood cancers and other rare or orphan diseases, where the expected return on new drug development has been a disincentive to pharmaceuticals. […] In this project we exploit the poly-pharmacology of drugs to discover new indications via phenotypic screening of a panel of 19 well-characterized cell lines derived from solid tumors seen in children and adolescents. The goal is to identify approved drugs with previously unrecognized anticancer properties that has the potential to reveal new mechanisms and biological processes involved in carcinogenesis or drug resistance. We employed a titration-based paradigm (quantitative high-throughput screening or qHTS), where all compounds were tested at multiple concentrations for their effect on cell viability. Concentration-response curves (CRCs) were derived directly from the primary screen, and both potency and efficacy values were used to identify compounds with robust bioactivity profiles. We screened the NIH Chemical Genomics Center (NCGC) Pharmaceutical Collection (NPC) and Mechanism Interrogation Plate (MIPE) small molecule collections of approved and investigational compounds against these cell lines; and measured metabolically active cells after 48 hours of compound treatment as a proxy for cell viability. […] Assay Submitter: Nathalia J. Martinez, National Center for Advancing Translational Sciences, National Institutes of Health, Rockville, MD, USA; email: natalia.martinez@nih.gov Shen, M et al. Quantitative high-throughput phenotypic screening of pediatric cancer cell lines identifies multiple opportunities for drug repurposing. Oncotarget 2017 Dec 19;9(4):4758-4772. PMID 29435139.
The cells were obtained from University of North Carolina (UNC), Pediatric Preclinical Testing Program (PPT), and Coriell Institute (CI). qHTS cell viability assay: Cells were assayed in growth media at a density of 500-1,000 cells/well. Five microliters of cells were dispensed into 1,536-well, white, solid-bottom, TC-treated plates (Greiner Bio One) using a multidrop dispenser and incubated at 37 degrees C, 5% CO2, under a humidified atmosphere for 5 hours. Twenty-three nanoliters of compounds and controls (neutral control DMSO or positive control bortezomib at final concentration of 2.3 µM) were subsequently transferred by Kalypsys pintool. For primary screens, the MIPE collection was tested at 11-point dilutions (final concentrations range from 0.78 nM to 46 µM) and the NPC collection at 8-point dilutions (final concentrations range from 0.59 nM to 46 µM). Compounds tested in follow-up screens were assayed at 11-point dilutions. Cells were incubated for 48 hours, followed by addition of 3 µL of CellTiter-Glo (Promega). After a 15 min incubation at room temperature, samples were analyzed for luminescence intensity using a ViewLux High-throughput CCD imager equipped with clear filters.
Potency is the fitted concentration of half-maximal effect.

SMILES | Potency | activity change, negative = cytotoxic
Cc1ccc(/C=N/n2c(-c3ccccc3)csc2=S)cc1 | inactive | –
O=C1CC(c2ccc(Cl)cc2)CC(=O)N1 | inactive | –
CCC(CN)=C(c1ccccc1)c1ccccc1 | inactive | –
Cc1nc2n(c(=O)c1CCN1CCC(C(=O)c3ccc(F)cc3)CC1)CCS2 | inactive | –
CC(=O)OCC(=O)[C@@]1(O)CCC2C3CCC4=CC(=O)CC[C@]4(C)C3[C@@H](O)C[C@@]21C (stereo not given in full) | inactive | –
CCCCCCCCCCCCCC[N+](C)(C)C | 23.7 µM (active) | –
COc1ccc(CCC(C)=O)cc1 | inactive | –
CO/N=C(/C(=O)N[C@@H]1C(=O)N2C(C(=O)[O-])=C(C[n+]3ccn4ncccc43)CS[C@H]12)c1nsc(N)n1 | inactive | –
CCOc1ncc(F)c(=O)[nH]1 | inactive | –
CCOC(=O)OCC/C(SC(=O)OCC)=C(\C)N(C=O)Cc1cnc(C)nc1N | inactive | –
CN1Cc2cc(C(=O)N3CCC(C4CCNCC4)CC3)ccc2N[C@@H](CC(=O)O)C1=O | inactive | –
O=c1[nH]c2ccccc2c(=O)n1CCCl | inactive | –
CC(C)(C)c1nnc(NS(=O)(=O)c2ccccc2)s1 | inactive | –
O=C(Nc1ccc(S(=O)(=O)N2CCOCC2)cc1)c1cc(Cl)ccc1NS(=O)(=O)c1ccc(Cl)s1 | inactive | –
CC1CN(c2cc3c(cc2F)c(=O)c(C(=O)O)cn3-c2ccc(F)cc2F)CCN1 (stereo not given) | – | -5.39% [at 4.84 µM]
[O-][n+]1cccc(/C(Cl)=N/OC[C@@H](O)CN2CCCCC2)c1 | inactive | –
C1N2CN3CN1CN(C2)C3 | inactive | –
CCS(=O)(=O)c1ccc(OC)c(C(=O)OC)c1 | inactive | –
CCCCC(O)/C=C(C)/C=C/C=C/C(=O)N1CCCC1=O (stereo not given) | inactive | –
CC(=O)CC/C=C(\C)CC/C=C(\C)CC/C=C(\C)CCC=C(C)C | inactive | –

SMILES | Potency | activity change, negative = cytotoxic
Cc1cccc(C)c1NC(=O)c1ccc(N)cc1 | inactive | –
Nc1ncnc2nc[nH]c12 | inactive | –
CC(C)NC(=O)c1ccc(C=O)cc1 | inactive | –
CCOC(=O)Oc1ccc(CCNC(=O)[C@H](CCSC)NC(C)=O)cc1OC(=O)OCC | inactive | –
COCCOCC(OC)OC | inactive | –
CC(=O)Nc1ccc(S(=O)(=O)Nc2cc(C)on2)cc1 | inactive | –
C#Cc1ccc(-c2ccccc2F)cc1 | inactive | –
COc1ccccc1N1CCN(CC(O)COc2cc(OC)c(OC)c(OC)c2)CC1 (stereo not given) | inactive | –
COCCc1ccc(OCC2CO2)cc1 (stereo not given) | inactive | –
O=C(Oc1ccccc1)c1ccccc1O | inactive | –
CCCCCCn1c(=O)c2c(ncn2C)n(C)c1=O | inactive | –
COC(=O)c1cc(S(N)(=O)=O)ccc1OC | inactive | –
COc1cc2c(cc1OC)CN(C(=O)[C@H](C)N[C@@H](CCc1ccccc1)C(=O)O)[C@H](C(=O)O)C2 | inactive | –
CN(C)CCN1CCN(c2cccc(Cl)c2)C1=O | inactive | –
COC(=O)C1=C(C)NC(COC(N)=O)=C(C(=O)OC(C)C)C1c1cccc(Cl)c1Cl (stereo not given) | inactive | –
CC(C)OP(=O)(CP(=O)(OC(C)C)OC(C)C)OC(C)C | inactive | –
CC1(C)O[C@@H]2C[C@H]3[C@@H]4C[C@H](F)C5=CC(=O)C=C[C@]5(C)[C@@]4(F)[C@@H](O)C[C@]3(C)[C@]2(C(=O)CO)O1 | inactive | –
O=C(O)CNC(=O)CNC(=O)CNC(=O)CSC(=O)c1ccccc1 | inactive | –
CO[C@@]1(NC(=O)CSC[C@@H](N)C(=O)O)C(=O)N2C(C(=O)O)=C(CSc3nnnn3C)CS[C@@H]21 | inactive | –
COC(=O)c1c(Cl)c(Cl)c(C(=O)OC)c(Cl)c1Cl | inactive | –
